The values below come from PubChem BioAssay AID488821 (National Center for Advancing Translational Sciences (NCATS), 2010).

Records with an inconclusive call do not appear. Values without a mark were called inactive. Active and inactive are the calls of the source. The call rests on the fitted dose curve; in most records, active means well fitted inhibition curve with a large enough effect; inconclusive means small, poorly fitted or top-dose-only effect, or effect the other way; inactive means flat fitted curve, though single readings scatter.

The test can be described thus: Counterscreen Assay for Enhancers of SMN2 Splice Variant Expression: Modulation of SMN1 Expression for Further Probe SAR. As to conditions: HEK293 SMN1-luciferase reporter, luminescence, 30-36 h; series mostly up to 46.1 µM; activity change, negative = inhibition: at the top concentration. The text has this: NIH Chemical Genomics Center [NCGC] NIH Molecular Libraries Probe Production centers Network [MLPCN] MLPCN Grant: R03 MH084179-01 Assay Submitter (PI): Elliot Androphy NCGC Assay Overview: Spinal muscular atrophy (SMA) is caused by insufficient levels of the survival motor neuron protein SMN. The SMN locus on chromosome 5q13 contains two inverted copies of SMN called SMN1 and SMN2 which are 99% identical at the amino acid level. SMN1 is a fully functional protein and SMN2 skips exon 7 90% of the time. Skipping of exon 7 produces non-functional protein product. 10% of the SMN2 protein includes exon 7 and is fully functional. In the SMA disease state, mutations in the SMN1 locus are the cause of the disease state. Because only 10% of SMN2 is of the fully functional form, it is not sufficient to overcome the deficiency produced by the loss of the SMN1 product. A therapy that either increases the amount of SMN2 product made increases the inclusion of exon 7 has been proposed for the treatment of SMA. We have designed an assay to identify small molecules that can increase the amount of functional SMN2 product by appending a luciferase reporter gene after the native SMN2 gene, such that inclusion of exon 7 in the expressed product places the luciferase sequence in frame, thus generating functional luciferase enzyme. As a counterscreen for nonspecific modulators of expression, we have run compounds through a similar assay that measures expression of an SMN1-luciferase chimera.
NCGC Assay Protocol Summary: This screen utilizes a luciferase reporter gene assay, combining the promoter with the major portion of the native SMN1 cDNA (exons 1 -7, intron 8 , exon 8 fused to luciferase) stably expressed in HEK293 cells. Compounds that increase luciferase signal presumably enhance expression of the functional SMN1 splice variant. Passaging media contained DMEM w/ glutamax (+phenol red) 10% FCS, 1x pen/strep, 200 ug/ml hygro, 1x sodium pyruvate. Assay media contained DMEM w/ glutamax (-phenol red) 10% FCS, 1x pen strep, 1x pyruvate Sequence, Parameter, Value, Description (1) Cells, 5 uL, 2000 cells/well, 1536 TC treated White solid bottom plate (2) Time, 10-12 hours, 37C 5% CO2 (3) Compound, 23 nl, MLSMR Library (4) Control Compound, 23 nL, Sodium butyrate st 4.5mM (final) conc (5) Time, 30-36 hours, 37C 5% CO2 (6) Reagent, 3 ul, One Glo (TM) from Promega (7) Time, 5-15 minutes, Room temp (8) Detector, Viewlux: luminescent read, 60 second integration, high speed 2x binning Keywords: Spinal muscular atrophy, SMA, SMN2, high throughput screening, MLSMR, MLPCN, NIH Roadmap, qHTS and NCGC
For the molecule `CC(C)Oc1cccc(-c2ccnc(N3CCC(C(N)=O)CC3)n2)c1`, the Potency is 9.72 µM (active). On to `CNC(=O)C1CCN(c2nc(-c3ccc(Br)cc3)cs2)CC1`, for which the “activity change, negative = inhibition” value was -20.8%. Regarding `COc1cc(OC)cc(-c2csc(N3CCC(C(N)=O)CC3)n2)c1`, the “activity change, negative = inhibition” value was 13.7%. Consider `COc1ccccc1-c1csc(N2CCC(C(N)=O)CC2)n1`, for which the “activity change, negative = inhibition” value is 9.84%. In the case of `CC(C)(C)OC(=O)NC1CCN(c2nc(-c3ccc(Br)cc3)cs2)CC1`, the “activity change, negative = inhibition” value was -18%.

Regarding `Cc1ccc(-c2ccnc(N3CCC(C(N)=O)CC3)n2)cc1`, the Potency is 7.72 µM (active). Still for that read-out and setting: to `NC(=O)C1CCN(c2nc(-c3ccc4c(c3)OCCCO4)cs2)CC1` belongs 7.72 µM (active). For `NC(=O)C1CCN(c2nc(-c3ccc(Oc4ccccc4)cc3)cs2)CC1`, the “activity change, negative = inhibition” value is -6.89%. For the molecule `CC(=O)N1CCN(c2nc(-c3ccc(Br)cc3)cs2)CC1`, the Potency is 15.4 µM (active). With `NC(=O)C1CCN(c2ncc(-c3ccc4c(c3)OCCO4)s2)CC1`, the Potency was 1.22 µM (active). For `CN(C)c1cccc(-c2ccnc(N3CCC(C(N)=O)CC3)n2)c1`, the “activity change, negative = inhibition” value was -22%. `NC(=O)C1CCN(c2nc(-c3ccc(OC(F)(F)F)cc3)cs2)CC1`: the “activity change, negative = inhibition” value is 5.89%. Same read-out and setting: to `NC(=O)C1CCN(c2nc(-c3ccc([N+](=O)[O-])cc3)cs2)CC1` belongs -14.7%. Turning to `NC(=O)C1CCN(c2ncc(-c3ccc4c(c3)OCO4)s2)CC1`, the Potency was 0.972 µM (active).

As to `NC(=O)C1CCN(c2nc(-c3cccc([N+](=O)[O-])c3)cs2)CC1`, the “activity change, negative = inhibition” value was 9.79%. Regarding `Cc1ccc(-c2nnc(N3CCC(C(N)=O)CC3)s2)cc1`, the Potency was 6.14 µM (active). Regarding `NC(=O)C1CCN(c2nc(-c3cccc4ccccc34)cs2)CC1`, the “activity change, negative = inhibition” value was -3.85%.

For the molecule `COc1ccc(-c2cnc(N3CCC(C(N)=O)CC3)s2)cc1OC`, the “activity change, negative = inhibition” value is -10.1%. As to `CN(C)c1cccc(-c2ncc(F)c(N3CCC(C(N)=O)CC3)n2)c1`, the “activity change, negative = inhibition” value was -14.2%. With `CN(C)c1cccc(-c2nnc(N3CCC(C(N)=O)CC3)s2)c1`, the Potency is 6.14 µM (active). Same read-out and setting: to `NC(=O)C1CCN(c2ncc(-c3ccc4c(c3)OC(F)(F)O4)s2)CC1` belongs 15.4 µM (active).

With `CC(C)Oc1ccc(-c2csc(N3CCC(C(N)=O)CC3)n2)cc1`, the “activity change, negative = inhibition” value was -20.3%. Turning to `Brc1ccc(-c2csc(N3CCNCC3)n2)cc1`, the Potency is 30.7 µM (active). As for `O=C(Nc1ccccc1)C1CCN(c2nc(-c3ccc(Br)cc3)cs2)CC1`, the “activity change, negative = inhibition” value is -16.1%.

`CSc1ccc(-c2cnc(N3CCC(C(N)=O)CC3)s2)cc1`: the Potency was 0.972 µM (active). The same measure, in the same setting: to `NC(=O)C1CCN(c2ncc(-c3ccc(Cl)cc3)s2)CC1` belongs 9.72 µM (active). Take `O=C(c1ccco1)N1CCN(c2nc(-c3ccc(Br)cc3)cs2)CC1`: the “activity change, negative = inhibition” value is -26.7%. The same measure, in the same setting: the same measure for `NC(=O)C1CCN(c2ncc(-c3cccc(N4CCCCC4)c3)s2)CC1`: -28.5%. For the molecule `NC(=O)C1CCN(c2nc(-c3ccc(C(F)(F)F)cc3)cs2)CC1`, the “activity change, negative = inhibition” value was -27.4%.

For the molecule `CC(=O)C1CCN(c2ncc(-c3ccc4c(c3)OCCCO4)s2)CC1`, the Potency is 4.87 µM (active).

For the molecule `NC(=O)C1CCN(c2nc(-c3ccc(N)cc3)cs2)CC1`, the “activity change, negative = inhibition” value was 7.68%. On to `NC(=O)C1CCN(c2ncc(Br)cn2)CC1`, for which the “activity change, negative = inhibition” value is 9.17%.

As for `O=C(NCc1ccccc1)C1CCN(c2nc(-c3ccc(Br)cc3)cs2)CC1`, the “activity change, negative = inhibition” value was -14.5%.

In the case of `NC(=O)N1CCN(c2nc(-c3ccc(Br)cc3)cs2)CC1`, the “activity change, negative = inhibition” value is -14.2%.

`Cc1ccc(-c2cnc(N3CCC(C(N)=O)CC3)s2)cc1`: the Potency is 2.44 µM (active). With `O=C(NCCc1ccccc1)C1CCN(c2nc(-c3ccc(Br)cc3)cs2)CC1`, the “activity change, negative = inhibition” value is -15.8%. For the molecule `NC(=O)C1CCN(c2nccc(Cl)n2)CC1`, the “activity change, negative = inhibition” value was -13.7%. Same read-out and setting: to `N#Cc1cccc(-c2csc(N3CCC(C(N)=O)CC3)n2)c1` belongs 6.78%.

For `CCOc1ccc(-c2csc(N3CCC(C(N)=O)CC3)n2)cc1`, the “activity change, negative = inhibition” value was -16.1%. Consider `Cc1cccc(-c2csc(N3CCC(C(N)=O)CC3)n2)c1`, for which the “activity change, negative = inhibition” value is 5.68%.
